# Some structures have more than one record in an assay (separate samples or runs), and their calls can disagree. The source made the active and inactive calls. Rule for the calls: active = hit-call score of the fitted dose curve at least 0.9, where 1 is the maximum; inactive = score below 0.9.
# Assay: BSK_3C_uPAR: BioMAP Diversity Plus: 3C Assay for Urokinase-type plasminogen activator receptor (uPAR) Biomarker Activity (AID 2282998)
# Conditions: BioMAP 3C HUVEC, uPAR biomarker ELISA; actives raise or lower the signal
# Procedure: BSK_3C is a cell-based, multiplexed-readout assay that uses umbilical vein endothelium, a human vascular primary cell, with measurements taken at 24 hours after chemical dosing in a 96-well plate.BSK_3CAR is an assay component measured in the BSK_3C assay. It measures uPAR antibody related to regulation of gene expression using ELISA technology.Data from the assay component BSK_3CAR was analyzed into 1 assay endpoint. This assay endpoint, BSK_3CAR, was analyzed with bidirectional fitting relative to DMSO as the negative control and baseline of activity. Using a type of binding reporter, gain or loss-of-signal activity can be used to understand changes in the signaling as they relate to the gene PLAUR. Furthermore, this assay endpoint can be referred to as a primary readout, because this assay has produced multiple assay endpoints where this one serves a signaling function. To generalize the intended target to other relatable targets, this assay endpoint is annotated to the cytokine intended target family, where the subfamily is plasmogen activator.
# The levels of cell surface (or secreted, indicated by the prefix "s") biomarker endpoints were measured by ELISA. Overt cytotoxicity to cells in confluent adherent cultures (all systems other than the BT system) was assessed by measuring total protein levels using sulforhodamine B (SRB) staining in parallel cultures at the time of biomarker measurements, indicated as SRB endpoints. For proliferation assays for adherent cell types, individual cell types are cultured at sub-confluence and relative cell numbers quantified by SRB staining at time points optimized for each system (48 h: 3C and CASM3C systems; 72 h: BT and HDF3CGF systems; 96 h: SAg system). SRB was performed by staining cells with 0.1% SRB after fixation with 10% TCA and reading wells at 560 nm.Viability and proliferation of PBMC (T cells) was quantified by Alamar Blue reduction for the SAg and BT systems. For PBMC viability (referred to as PBMC Cytotoxicity within the assay endpoint names), cells were plated (75,000/well in a 96-well plate) and then chemical samples added for 1 h before addition of activators, SEB and TSST-1 (20 ng/mL final concentration each). Cells were incubated for 90 h. Then, Alamar Blue (20 uL/well) (Invitrogen, Cat DAL1100) was added for 6 h, and the plates were read with a fluorescence microplate reader at 546/580 nm (excitation/emission). For PBMC proliferation, cells were plated and activated as above but incubated for only 16 h prior to addition of Alamar Blue. Plates were read after 6 h.
Compound,outcome,AC50
C=CCc1ccc2c(c1)OCO2,inactive,–
COC(=O)c1ccccc1N,inactive,–
CCCCCCCCOC(=O)c1ccc(C(=O)OCCCCCCCC)c(C(=O)OCCCCCCCC)c1,inactive,–
CCN(CC)N=O,inactive,–
C1=Cc2cccc3cccc1c23,inactive,–
ClCCOCCCl,inactive,–
CCCCCOC(=O)c1ccccc1C(=O)OCCCCC,inactive,–
ClC1=C(Cl)[C@]2(Cl)[C@H]3[C@H]([C@@H]4C=C[C@H]3C4)[C@@]1(Cl)C2(Cl)Cl,–,16.1 µM (active)
[O-][Cl+]O,inactive,–
OCCOCCO,inactive,–
CCCCOC(=O)c1ccccc1C(=O)OCc1ccccc1,inactive,–
Nc1ccc(N=Nc2ccccc2)cc1,inactive,–
CN(C)c1ccc(C(=O)c2ccc(N(C)C)cc2)cc1,–,3.34 µM (active)
Clc1ccc(Cl)c(Cl)c1,inactive,–
COc1cc(C=O)cc2c1[C@H](COC(N)=O)[C@]1(OC(C)=O)ON2C[C@H]2[C@@H]1N2C(C)=O,–,11.6 µM (active)
CN(C)[C@@H]1C(=O)C(C(N)=O)=C(O)[C@@]2(O)C(=O)C3=C(O)c4c(O)cccc4[C@@](C)(O)[C@H]3C[C@@H]12,inactive,–
CNC(=O)Oc1cccc2c1OC(C)(C)C2,inactive,–
Cc1cc(N=Nc2ccccc2C)ccc1N,–,10.4 µM (active)
Nc1ccc(Cc2ccc(N)cc2)cc1,inactive,–
Cc1ccc(N)c(N)c1,inactive,–

Compound,outcome,AC50
c1ccc(N=Nc2ccccc2)cc1,inactive,–
Nc1ccc([N+](=O)[O-])cc1,inactive,–
Oc1ccc2ccc3cccc4ccc1c2c34,–,22.3 µM (active)
Brc1ccc(Oc2ccccc2)cc1,inactive,–
Nc1ccc(Cl)cc1N,inactive,–
CS(=O)(=O)NC(=O)c1cc(Oc2ccc(C(F)(F)F)cc2Cl)ccc1[N+](=O)[O-],–,28.6 µM (active)
CCOc1cccc(C2(N3CCN(c4ccccc4)CC3)CCC(C)CC2)c1 (stereo not given),inactive,–
Cc1cccc(N)c1N,inactive,–
Nc1cc(Cl)cc(C(=O)O)c1Cl,inactive,–
CCCSC(=O)N(CCC)CCC,inactive,–
O=C(O)C1C2CCC(O2)C1C(=O)O (stereo not given),inactive,–
Cc1ccc(N=C=O)cc1N=C=O,inactive,–
CCOC(=O)[C@]1(c2ccccc2)Oc2ccccc2[C@@H]1N,–,20 µM (active)
CCC(C)c1ccc(O)cc1 (stereo not given),inactive,–
CCN(CC)CCO,inactive,–
Clc1ccc(C(c2ccc(Cl)cc2)C(Cl)(Cl)Cl)cc1,–,15.2 µM (active)
OCCCBr,inactive,–
CCNS(=O)(=O)C(F)(F)C(F)(F)C(F)(F)C(F)(F)C(F)(F)C(F)(F)C(F)(F)C(F)(F)F,inactive,19.6 µM (active)
CC(C)COC(=O)c1ccccc1C(=O)OCC(C)C,inactive,–
